# Results as given in PubChem BioAssay (EPA / NIEHS).
# Several values for one entry are separate records, joined by “and”; a condition that tells them apart may be missing. Equal entries are not always repeated. Records with an inconclusive call do not appear. A structure can be active in one record and inactive in another. Activity calls are given as the source filed them. Rule for the calls: active = hit-call score of the fitted dose curve at least 0.9, where 1 is the maximum; inconclusive = response in the unintended direction; inactive = score below 0.9.
# What was measured:
# [1] = molecular target: human Peripheral-type Benzodiazepine Receptor (PBR), TSPO (gene 706) (UniProt P30536); assay: NVS_MP_hPBR: NovaScreen (NVS) Membrane Protein Assay for human Peripheral-type Benzodiazepine Receptor (PBR) (AID 2283331);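 note: hits reduce radioligand binding relative to DMSO baseline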
# Procedure, shortened: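 Using human colon-derived membranes, this one-endpoint binding test reads radioligand loss by scintillation after 1 h. Screening started at 25 uM in duplicate, with positive and negative controls on every plate, and actives moved to dose series.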
# [2] = molecular target: rat Peripheral-type Benzodiazepine Receptor (PBR), Tspo (gene 24230) (UniProt P16257); assay: NVS_MP_rPBR: NovaScreen (NVS) Membrane Protein Assay for rat Peripheral-type Benzodiazepine Receptor (PBR) (AID 2283335)
# Procedure, shortened: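 Single-concentration duplicate screening at 25 uM preceded concentration-series retesting of actives. Binding of a specific radioligand to rat kidney membrane PBR was read by filtration radiodetection after 1 h, with plate-wise positive and negative controls.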
# [3] = NVS_IC_rCaBTZCHL: NovaScreen (NVS) Ion Channel Assay for Calcium Channel, Type L, Benzothiazepine Site (CaBTZCHL) (AID 2283337)
# Procedure, shortened: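 Benzothiazepine-site binding was assessed in a tissue-derived, cell-free rat cortical membrane system. After 1.5 h exposure, radioactivity retained on filters was quantified by scintillation; positive and negative controls accompanied every plate.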
# [4] = molecular target: rat Thyrotropin Releasing Hormone Receptor (TRH), Trhr (gene 25570) (UniProt Q01717); assay: NVS_GPCR_rTRH: NovaScreen (NVS) G Protein-Coupled Receptor Assay for rat Thyrotropin Releasing Hormone Receptor (TRH) (AID 2283329);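 note: hit means lower bound tracer signal versus DMSO baseline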
# Procedure, shortened: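 Test compounds are screened at 25 uM in duplicate against radioligand binding in rat forebrain membranes, with active pairs followed up over a concentration range. Detection uses filter-based radiodetection after a 4 h exposure.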
# [5] = molecular target: rat Neonicotinoid receptor (NNR), Chrna7 (gene 25302) (UniProt Q05941); assay: NVS_LGIC_rNNR_BungSens: NovaScreen (NVS) Ligand-Gated Ion Channel Assay for rat Neonicotinoid receptor (NNR) (AID 2283315)
# Procedure, shortened: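 Rat cortical membrane preparation incubated 2.5 h with tritiated or iodinated radioligand and test chemical. Bound radioactivity was filtered and counted by scintillation, and displacement was analysed against DMSO.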
# [6] = molecular target: bovine Gamma-Aminobutyric Acid Type A Receptor BDZ, alpha 5 site (GABARa5), GABRA5 (gene 523515) (UniProt Q08E50); assay: NVS_LGIC_bGABARa5: NovaScreen (NVS) Ligand-Gated Ion Channel Assay for bovine Gamma-Aminobutyric Acid Type A Receptor BDZ, alpha 5 site (GABARa5) (AID 2283323)
# Procedure, shortened: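 Tested first in duplicate at a single 25 uM, with hits re-run in concentration series to a 50 uM maximum. Bovine hippocampal membranes; specific radioligand displacement measured by filter scintillation counting 1 hr post-dose.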
# [7] = molecular target: rat Adrenergic, Alpha 1A Receptor (Adra1A), Adra1a (gene 29412) (UniProt P43140); assay: NVS_GPCR_rAdra1A: NovaScreen (NVS) G Protein-Coupled Receptor Assay for rat Adrenergic, Alpha 1A Receptor (Adra1A) (AID 2283296)
# Procedure, shortened: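 Filter radiodetection after 1 h competitive binding on CEC-pretreated rat cortical membranes. Duplicate single-point screening at 25 uM; active chemicals retested across concentration series.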
# [8] = test system: rat Adrenergic, Alpha 1B Receptor (Adra1B), gene 24173; assay: NVS_GPCR_rAdra1B: NovaScreen (NVS) G Protein-Coupled Receptor Assay for rat Adrenergic, Alpha 1B Receptor (Adra1B) (AID 2283297)
# Procedure, shortened: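 Filter-binding radioligand competition on membranes from rat liver, read after 1 h by scintillation counting. Single-concentration duplicate screen at 25 uM, followed by concentration-response on actives, normalised to DMSO.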
# [9] = molecular target: rat Histamine Receptor (H3), Hrh3 (gene 85268) (UniProt Q9QYN8); assay: NVS_GPCR_rH3: NovaScreen (NVS) G Protein-Coupled Receptor Assay for rat Histamine Receptor (H3) (AID 2283303)
# Procedure, shortened: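 Filter-binding radioligand competition on rat forebrain membranes, 1 h incubation; compounds screened at 25 µM in duplicate and followed in concentration series to 50 µM, loss of bound signal vs DMSO.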
# Adra2b (gene 24174) = Adra2b (gene 24174) (UniProt P19328); assay: NVS_GPCR_rmAdra2B: NovaScreen (NVS) G Protein-Coupled Receptor Assay for hybird cells Adrenergic, Alpha 2B Receptor (Adra2B) (AID 2283306)
# Procedure, shortened: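 Compounds screened first at 25 uM in duplicate, with actives followed up in concentration-response; specific radioligand displacement from hybrid neuroglioma/blastoma cell membrane preparations measured by filter scintillation counting after 1 h, normalized to DMSO.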
# [10] = molecular target: rat Glutamate Metabotropic Receptor 5 (MGluR5), Grm5 (gene 24418) (UniProt P31424); assay: NVS_GPCR_rmMGluR5: NovaScreen (NVS) G Protein-Coupled Receptor Assay for rat Glutamate Metabotropic Receptor 5 (MGluR5) (AID 2283307)
# Procedure, shortened: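 Compounds first screened in duplicate at 25 uM, then in concentration series up to 50 uM if over threshold. Radioligand displacement on rat whole-brain membranes, filtration and scintillation counting after 1.5 h; binding loss relative to DMSO.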
# [11] = molecular target: rat Neurokinin-1 Receptor (NK1), Tacr1 (gene 24807) (UniProt P14600); assay: NVS_GPCR_rNK1: NovaScreen (NVS) G Protein-Coupled Receptor Assay for rat Neurokinin-1 Receptor (NK1) (AID 2283309)
# Procedure, shortened: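 Competitive radioligand binding to NK1 in rat submaxillary membranes, 1 h incubation, filtration and scintillation read-out. Compounds first screened at 25 uM in duplicate, then concentration-response for actives; signal loss relative to DMSO.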
# [12] = molecular target: rat Opioid Receptor, Non-selective Sodium (Na+) Binding, Oprm1 (gene 25601) (UniProt P33535); assay: NVS_GPCR_rOpiate_NonSelectiveNa: NovaScreen (NVS) G Protein-Coupled Receptor Assay for rat Opioid Receptor, Non-selective Sodium (Na+) Binding (AID 2283311)
# Procedure, shortened: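 Filtration radioligand binding on rat forebrain membrane preparations, read 1.5 h after dosing. Single-concentration 25 µM primary screen in duplicate, followed by singleton concentration series to 50 µM max for actives; DMSO baseline.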
# [13] = molecular target: rat Opioid Receptor, Non-selective Binding, Oprm1 (gene 25601) (UniProt P33535); assay: NVS_GPCR_rOpiate_NonSelective: NovaScreen (NVS) G Protein-Coupled Receptor Assay for rat Opioid Receptor, Non-selective Binding (AID 2283318)
# Procedure, shortened: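 Filter-based radioligand displacement using rat forebrain membrane preparations, measured 1.5 h post-dosing. Single-concentration duplicate screen at 25 uM, follow-up in concentration series; activity taken as signal loss relative to DMSO.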
# [14] = molecular target: Sodium channel protein type 1 subunit alpha (Rattus norvegicus) (UniProt P04774); assay: NVS_IC_rNaCh_site2: NovaScreen (NVS) Ion Channel Assay for rat Sodium Channel, Site 2 (NaCh) (AID 2283322);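 note: hit means loss of radioligand binding signal relative to DMSO so AC50 marks displacement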
# Procedure, shortened: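 Initial duplicate single-point testing at 25 uM, followed by concentration-response runs for actives. Binding of radioligand to rat forebrain membranes quantified after 1 h via filter-based radiodetection.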
# [15] = molecular target: rat Gamma-Aminobutyric Acid Type A Receptor, Non-Selective (GABAR-NonSelective), Gabra1 (gene 29705) (UniProt P62813); assay: NVS_LGIC_rGABAR_NonSelective: NovaScreen (NVS) Ligand-Gated Ion Channel Assay for rat Gamma-Aminobutyric Acid Type A Receptor, Non-Selective (GABAR-NonSelective) (AID 2283326)
# Procedure, shortened: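 Compounds were first screened in duplicate at 25 uM, with actives run as singleton concentration series (max 50 uM). Binding of a radioligand to rat whole-brain GABA-A preparation was measured by filtration and scintillation counting after 1 h, DMSO baseline.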
# [16] = molecular target: Voltage-gated inwardly rectifying potassium channel KCNH2 (Homo sapiens) (UniProt Q12809); assay: NVS_IC_hKhERGCh: NovaScreen (NVS) Ion Channel Assay for human Potassium Channel ERG (KhERGCh) (AID 2283333)
# Procedure, shortened: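 Membranes from CHO cells expressing human ERG; displacement of radioligand measured by filtration and scintillation after 0.75 h. Single-concentration duplicate screen at 25 uM, then concentration-response for actives; DMSO baseline.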
# [17] = molecular target: rat Adrenergic Receptor, Beta (Adrb), Non-selective Binding, Adrb1 (gene 24925) (UniProt P18090); assay: NVS_GPCR_rAdrb_NonSelective: NovaScreen (NVS) G Protein-Coupled Receptor Assay for rat Adrenergic Receptor, Beta (Adrb), Non-selective Binding (AID 2283298)
# Procedure, shortened: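 Rat cortical membranes incubated 1 h with beta-adrenergic radioligand and test chemical; bound ligand measured by filtration and scintillation counting. Screen at 25 uM duplicate, then concentration series with 50 uM maximum; loss of signal versus DMSO.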
# [18] = molecular target: rat Vasopressin 1 Receptor (V1), Avpr1a (gene 25107) (UniProt P30560); assay: NVS_GPCR_rV1: NovaScreen (NVS) G Protein-Coupled Receptor Assay for rat Vasopressin 1 Receptor (V1) (AID 2283316)
# Procedure, shortened: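 Concentration-response up to 50 uM for chemicals passing a threshold such as 30% inhibition in an initial duplicate 25 uM screen. Displacement of radioligand from rat liver membranes measured after 1.5 h by filtration and scintillation.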
# [19] = molecular target: bovine Gamma-Aminobutyric Acid Type A Receptor Agonist (GABAR Agonist), GABRA1 (gene 780973) (UniProt P08219); assay: NVS_LGIC_bGABAR_Agonist: NovaScreen (NVS) Ligand-Gated Ion Channel Assay for bovine Gamma-Aminobutyric Acid Type A Receptor Agonist (GABAR Agonist) (AID 2283338)
# Procedure, shortened: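 Radioligand binding to bovine cerebellar membranes in agonist format, read by filter-based scintillation counting after 1 h. Primary screen in duplicate at 25 uM, with actives followed in concentration series. Gain of signal versus DMSO.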
# Chain of rat Peripheral-type Benzodiazepine Receptor (PBR), Tspo (gene 24230) (P16257 whole entry, looked up): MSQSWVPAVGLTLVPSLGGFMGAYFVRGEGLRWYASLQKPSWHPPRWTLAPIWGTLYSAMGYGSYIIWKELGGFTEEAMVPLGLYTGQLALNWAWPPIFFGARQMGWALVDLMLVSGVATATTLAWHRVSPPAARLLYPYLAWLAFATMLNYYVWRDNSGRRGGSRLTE
# Chain of rat Opioid Receptor, Non-selective Binding, Oprm1 (gene 25601) (P33535 whole entry, looked up): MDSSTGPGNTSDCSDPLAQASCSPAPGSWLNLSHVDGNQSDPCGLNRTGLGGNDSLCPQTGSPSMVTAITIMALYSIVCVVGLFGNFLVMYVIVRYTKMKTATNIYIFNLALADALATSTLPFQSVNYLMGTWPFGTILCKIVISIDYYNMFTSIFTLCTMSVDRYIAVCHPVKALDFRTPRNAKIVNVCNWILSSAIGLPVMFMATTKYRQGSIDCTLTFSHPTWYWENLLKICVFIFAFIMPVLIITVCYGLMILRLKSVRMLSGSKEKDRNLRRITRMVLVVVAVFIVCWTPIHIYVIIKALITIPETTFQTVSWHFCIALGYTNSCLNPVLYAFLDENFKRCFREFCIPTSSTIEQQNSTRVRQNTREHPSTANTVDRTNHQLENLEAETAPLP
# Chain of rat Opioid Receptor, Non-selective Sodium (Na+) Binding, Oprm1 (gene 25601) (P33535 whole entry, looked up): as above
# Chain of rat Neonicotinoid receptor (NNR), Chrna7 (gene 25302) (Q05941 whole entry, looked up): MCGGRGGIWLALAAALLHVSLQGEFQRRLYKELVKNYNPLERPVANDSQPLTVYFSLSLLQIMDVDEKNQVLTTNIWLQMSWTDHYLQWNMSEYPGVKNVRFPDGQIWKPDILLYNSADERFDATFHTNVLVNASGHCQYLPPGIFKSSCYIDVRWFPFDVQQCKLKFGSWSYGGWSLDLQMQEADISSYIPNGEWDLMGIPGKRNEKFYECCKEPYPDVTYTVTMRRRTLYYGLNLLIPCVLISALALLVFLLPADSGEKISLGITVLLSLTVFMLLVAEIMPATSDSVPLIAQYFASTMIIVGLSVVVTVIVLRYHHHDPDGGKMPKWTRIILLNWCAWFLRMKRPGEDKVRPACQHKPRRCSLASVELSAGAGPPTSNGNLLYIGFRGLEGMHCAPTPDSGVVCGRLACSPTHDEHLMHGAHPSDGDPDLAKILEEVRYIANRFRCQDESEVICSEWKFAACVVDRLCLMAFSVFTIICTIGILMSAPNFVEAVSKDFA
# Chain of human Peripheral-type Benzodiazepine Receptor (PBR), TSPO (gene 706) (P30536 whole entry, looked up): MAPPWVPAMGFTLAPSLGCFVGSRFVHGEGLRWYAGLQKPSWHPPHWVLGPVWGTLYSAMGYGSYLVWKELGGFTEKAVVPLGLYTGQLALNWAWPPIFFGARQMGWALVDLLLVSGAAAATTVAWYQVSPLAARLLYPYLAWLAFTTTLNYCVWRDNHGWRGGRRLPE
# Chain of rat Thyrotropin Releasing Hormone Receptor (TRH), Trhr (gene 25570) (Q01717 whole entry, looked up): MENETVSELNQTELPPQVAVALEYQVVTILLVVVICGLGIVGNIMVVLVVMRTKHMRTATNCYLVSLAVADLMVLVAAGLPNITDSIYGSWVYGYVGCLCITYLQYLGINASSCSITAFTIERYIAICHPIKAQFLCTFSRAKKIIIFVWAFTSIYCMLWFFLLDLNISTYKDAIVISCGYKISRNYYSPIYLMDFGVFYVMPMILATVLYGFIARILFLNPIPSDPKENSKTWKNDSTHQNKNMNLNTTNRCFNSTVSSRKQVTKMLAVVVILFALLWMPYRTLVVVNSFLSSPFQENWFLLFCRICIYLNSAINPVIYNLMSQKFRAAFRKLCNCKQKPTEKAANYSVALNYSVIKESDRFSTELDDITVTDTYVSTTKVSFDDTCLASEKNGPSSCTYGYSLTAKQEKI
# Chain of rat Vasopressin 1 Receptor (V1), Avpr1a (gene 25107) (P30560 whole entry, looked up): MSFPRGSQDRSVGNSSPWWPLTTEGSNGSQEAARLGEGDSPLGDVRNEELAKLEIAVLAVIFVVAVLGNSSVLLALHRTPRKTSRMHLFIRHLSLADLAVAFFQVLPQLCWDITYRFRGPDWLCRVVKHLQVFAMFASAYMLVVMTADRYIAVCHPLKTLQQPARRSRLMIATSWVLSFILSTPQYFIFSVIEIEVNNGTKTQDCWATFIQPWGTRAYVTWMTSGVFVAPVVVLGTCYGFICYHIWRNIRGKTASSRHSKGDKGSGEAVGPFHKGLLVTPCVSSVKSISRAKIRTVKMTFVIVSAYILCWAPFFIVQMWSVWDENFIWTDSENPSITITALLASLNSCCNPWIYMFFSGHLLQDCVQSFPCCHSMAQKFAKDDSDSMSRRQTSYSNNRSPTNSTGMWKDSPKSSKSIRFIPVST
# Chain of rat Glutamate Metabotropic Receptor 5 (MGluR5), Grm5 (gene 24418) (P31424 whole entry, looked up): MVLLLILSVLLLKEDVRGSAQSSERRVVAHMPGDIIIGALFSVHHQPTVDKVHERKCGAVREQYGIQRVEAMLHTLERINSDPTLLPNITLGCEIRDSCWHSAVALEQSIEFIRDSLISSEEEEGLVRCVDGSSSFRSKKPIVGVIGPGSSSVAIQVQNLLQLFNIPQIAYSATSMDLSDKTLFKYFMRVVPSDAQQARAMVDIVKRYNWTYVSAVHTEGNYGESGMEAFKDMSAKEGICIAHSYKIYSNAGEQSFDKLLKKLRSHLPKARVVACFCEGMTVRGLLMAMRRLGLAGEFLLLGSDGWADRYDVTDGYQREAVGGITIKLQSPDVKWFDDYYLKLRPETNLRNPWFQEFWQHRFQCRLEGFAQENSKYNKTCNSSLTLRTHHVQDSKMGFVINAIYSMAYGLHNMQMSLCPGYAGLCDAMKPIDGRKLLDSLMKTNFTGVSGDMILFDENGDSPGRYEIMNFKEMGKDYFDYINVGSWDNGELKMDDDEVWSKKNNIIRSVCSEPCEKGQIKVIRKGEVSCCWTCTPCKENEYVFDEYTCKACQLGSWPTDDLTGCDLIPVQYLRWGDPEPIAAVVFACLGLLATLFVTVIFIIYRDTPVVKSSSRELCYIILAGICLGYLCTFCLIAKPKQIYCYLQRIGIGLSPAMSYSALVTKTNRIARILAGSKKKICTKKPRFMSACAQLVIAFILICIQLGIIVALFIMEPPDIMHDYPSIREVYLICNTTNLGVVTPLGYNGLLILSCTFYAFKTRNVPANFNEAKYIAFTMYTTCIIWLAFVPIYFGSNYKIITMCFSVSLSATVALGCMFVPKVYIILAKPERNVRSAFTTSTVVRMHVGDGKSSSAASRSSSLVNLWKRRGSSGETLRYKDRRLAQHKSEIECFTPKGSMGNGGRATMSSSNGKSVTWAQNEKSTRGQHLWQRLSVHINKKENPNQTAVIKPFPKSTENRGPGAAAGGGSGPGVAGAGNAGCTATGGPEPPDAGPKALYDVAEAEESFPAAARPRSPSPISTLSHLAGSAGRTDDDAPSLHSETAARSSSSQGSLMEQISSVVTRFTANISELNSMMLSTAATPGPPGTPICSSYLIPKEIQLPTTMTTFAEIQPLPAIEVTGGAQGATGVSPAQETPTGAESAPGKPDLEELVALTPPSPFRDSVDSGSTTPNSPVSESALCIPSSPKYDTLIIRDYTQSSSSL
# Chain of bovine Gamma-Aminobutyric Acid Type A Receptor Agonist (GABAR Agonist), GABRA1 (gene 780973) (P08219 whole entry, looked up): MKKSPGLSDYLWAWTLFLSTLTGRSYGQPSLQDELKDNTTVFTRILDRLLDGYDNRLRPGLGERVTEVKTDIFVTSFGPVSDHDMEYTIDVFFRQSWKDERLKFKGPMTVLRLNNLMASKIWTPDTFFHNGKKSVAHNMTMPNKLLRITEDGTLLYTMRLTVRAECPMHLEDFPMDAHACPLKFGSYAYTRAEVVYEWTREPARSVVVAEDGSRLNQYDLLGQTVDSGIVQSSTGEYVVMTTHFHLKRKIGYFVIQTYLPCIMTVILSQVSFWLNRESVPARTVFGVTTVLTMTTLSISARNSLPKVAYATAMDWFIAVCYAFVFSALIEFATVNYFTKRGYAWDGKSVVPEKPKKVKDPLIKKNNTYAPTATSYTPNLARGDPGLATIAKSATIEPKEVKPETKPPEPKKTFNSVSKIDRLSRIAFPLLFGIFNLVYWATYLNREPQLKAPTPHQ
# Chain of rat Adrenergic, Alpha 1A Receptor (Adra1A), Adra1a (gene 29412) (P43140 whole entry, looked up): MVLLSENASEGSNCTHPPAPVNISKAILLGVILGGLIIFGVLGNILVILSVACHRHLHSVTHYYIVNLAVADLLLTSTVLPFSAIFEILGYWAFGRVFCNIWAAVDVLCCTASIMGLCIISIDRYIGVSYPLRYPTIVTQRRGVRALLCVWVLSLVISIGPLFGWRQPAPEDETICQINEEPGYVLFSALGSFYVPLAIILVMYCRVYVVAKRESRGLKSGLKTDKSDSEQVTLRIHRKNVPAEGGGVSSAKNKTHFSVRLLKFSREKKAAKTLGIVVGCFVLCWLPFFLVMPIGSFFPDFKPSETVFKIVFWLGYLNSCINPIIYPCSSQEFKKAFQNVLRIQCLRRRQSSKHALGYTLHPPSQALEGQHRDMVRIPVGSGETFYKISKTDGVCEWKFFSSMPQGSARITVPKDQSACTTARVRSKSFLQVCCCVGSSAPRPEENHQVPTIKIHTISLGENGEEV
# Chain of rat Neurokinin-1 Receptor (NK1), Tacr1 (gene 24807) (P14600 whole entry, looked up): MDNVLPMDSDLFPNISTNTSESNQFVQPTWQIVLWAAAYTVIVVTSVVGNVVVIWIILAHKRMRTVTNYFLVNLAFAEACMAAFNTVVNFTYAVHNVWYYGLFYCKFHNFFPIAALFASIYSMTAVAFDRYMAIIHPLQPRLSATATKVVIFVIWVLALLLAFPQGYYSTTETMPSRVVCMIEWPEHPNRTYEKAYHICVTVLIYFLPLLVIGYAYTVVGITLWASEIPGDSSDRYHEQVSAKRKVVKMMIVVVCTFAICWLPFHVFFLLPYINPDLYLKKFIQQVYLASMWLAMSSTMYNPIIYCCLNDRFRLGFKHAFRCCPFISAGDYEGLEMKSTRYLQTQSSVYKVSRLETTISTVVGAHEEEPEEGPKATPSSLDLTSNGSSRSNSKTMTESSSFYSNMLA
structure (smiles),measurement,setting,value
NC(=O)c1c(Cl)cccc1Cl,AC50,[1],3.59 µM (active)
same,outcome,[2],inactive
O=C1OC2(c3ccc(O)cc3Oc3cc(O)ccc32)c2ccccc21,AC50,[1],25 µM (active) and 9.1 µM (active)
same,AC50,[2],15.1 µM (active)
same,outcome,[3],inactive
CC(=O)c1ccc2ccccc2c1,outcome,[4],inactive
CC12CCC(C1)C(C)(C)C2O (stereo not drawn),outcome,[4],inactive
Cc1cc(O)c(C)c(C)c1O,outcome,[5],inactive
c1coc(CNc2ncnc3nc[nH]c23)c1,outcome,[4],inactive
CCO[Si](CC)(OCC)OCC,outcome,[4],inactive
CC(=O)OC(C)(C)C1CC=C(C)CC1 (stereo not drawn),outcome,[3],inactive
Cc1ccc(C(C)(C)O)cc1,outcome,[3],inactive
CC(C)(C)c1cccc(O)c1,outcome,[4],inactive
OCC=Cc1ccccc1,outcome,[4],inactive
CC(C)C(=O)c1ccccc1,outcome,[4],inactive
C1CCCNCC1,outcome,[4],inactive
CC(=O)N(C)C,outcome,[4],inactive
CCCc1ccc(N)cc1,outcome,[4],inactive
CCCCCCCCCCCCS,AC50,[4],0.929 µM (active)
Nc1ccc(N)c([N+](=O)[O-])c1,AC50,[1],3.27 µM (active) and 1.74 µM (active)
same,AC50,[2],1.02 µM (active)
same,outcome,[2],inactive
same,outcome,[3],inactive
CCCCCC(=O)O[C@]1(C(C)=O)CC[C@H]2[C@@H]3CCC4=CC(=O)CC[C@]4(C)[C@H]3CC[C@@]21C,outcome,[4],inactive
COc1cc(OC)c2ccc(=O)oc2c1,AC50,[1],12.1 µM (active)
same,AC50,[2],0.157 µM (active)
CCCCCCCCOS(=O)(=O)O,outcome,[4],inactive
C=C(C)C(N)=O,outcome,[6],inactive
C=CC(=O)OCC(CO)(COC(=O)C=C)COC(=O)C=C,AC50,[1],11 µM (active)
CCCCCC1C(=O)CCC1CC(=O)OC (stereo not drawn),AC50,[2],11.6 µM (active) and 25 µM (active)
same,outcome,[3],inactive
CN1CCc2cccc3c2[C@H]1Cc1ccc(O)c(O)c1-3,AC50,[1],1.83 µM (active)
CC1(C)[C@H](C=C(Cl)Cl)[C@H]1C(=O)OCc1cccc(Oc2ccccc2)c1,outcome,[2],inactive
CCc1cccc(O)c1,outcome,[4],inactive
same,outcome,[2],inactive
O=C(c1ccc(OCCN2CCCCC2)cc1)c1c(-c2ccc(O)cc2)sc2cc(O)ccc12,AC50,[7],5.36 µM (active)
same,AC50,[8],5.62 µM (active)
same,AC50,[9],25 µM (active)
same,AC50,Adra2b (gene 24174),10.7 µM (active)
same,outcome,[10],inactive
same,AC50,[11],18.2 µM (active)
same,AC50,[12],1.96 µM (active)
same,outcome,[5],inactive
same,AC50,[13],3.64 µM (active)
same,AC50,[14],0.869 µM (active)
same,outcome,[15],inactive
same,outcome,[4],inactive
same,AC50,[16],5.34 µM (active)
same,AC50,[2],6.31 µM (active)
same,outcome,[3],inactive
O=S(=O)(O)c1cc(S(=O)(=O)O)c2c(N=Nc3ccccc3)c(O)ccc2c1,outcome,[4],inactive
CC/C(=C(\c1ccccc1)c1ccc(OCCN(C)C)cc1)c1ccccc1,AC50,[17],5.74 µM (active)
same,outcome,[12],inactive
same,outcome,[5],inactive
same,outcome,[18],inactive
same,outcome,[13],inactive
same,AC50,[14],1.56 µM (active)
same,AC50,[3],938 nM (active) and 874 nM (active)
same,outcome,[19],inactive
CCC(C)(C)C1CCC(OC)CC1 (stereo not drawn),outcome,[4],inactive
CCCCCCOc1ccc(O)cc1,AC50,[1],7.77 µM (active)
same,AC50,[2],6.49 µM (active)
O=Cc1ccccc1O,outcome,[4],inactive
C=C1CC[C@H]2O[C@]2(C)CC[C@@H]2[C@@H]1CC2(C)C,AC50,[5],15.6 µM (active)
C#C[C@]1(O)CC[C@H]2[C@@H]3CCc4cc(O)ccc4[C@H]3CC[C@@]21C,outcome,[12],inactive
same,AC50,[18],25 µM (active)
same,AC50,[13],20.5 µM (active)
same,outcome,[14],inactive
same,AC50,[1],2.52 µM (active) and 13.7 µM (active) and 11.4 µM (active)
same,AC50,[2],4.59 µM (active)
same,outcome,[2],inactive
NC(N)=S,outcome,[4],inactive
C=C1CC/C=C(\C)CC[C@@H]2[C@@H]1CC2(C)C,outcome,[3],inactive
